According to ChEMBL document CHEMBL3988442, “University of Dundee, Small-Polar-MMV Screening Library” (2021):
Out of some 48,000 compounds screened, about 13,000 (27%) showed an effect of 50% or more. Some of the results follow.

system: Wolbachia pipientis; assay: Anti-Wolbachia Cell-Based Screen; assay type: functional; parameters: scale not given: in the data most compounds retested in dose-response had high values; conditions: 5 µM

SMILES	Percent Effect
Cc1cc(NC(=O)NCCc2ccsc2)n(C)n1	2.6%
CCn1nc(C)c(CCNC(=O)c2cccc(NCC(=O)O)c2)c1C	-5.115%
CCOCCCNC(=O)C1(C)CCC(=O)N1c1ccccc1OC (configuration not stated)	128.9%
O=C(c1ccccn1)N1CCC(c2nc(O)cc(-c3ccncc3)n2)C1 (configuration not stated)	109.3%
Cc1ccc(CNC(=O)CCN2CCOC(C(F)(F)F)C2)cc1 (configuration not stated)	-2.283%
O=C(N[C@@H]1CCNC[C@H]1O)c1ccc(-c2ccc(F)cc2)cc1	15.94%
Cc1nnc(N2C[C@H](OCC3CCCC3)[C@H]3OCCC[C@H]32)s1.O=C(O)C(F)(F)F	-7.444%
CN(Cc1ccc(Cl)s1)C(=O)Cn1nc(-c2ccc(F)cc2)oc1=O	-64%
CC(C)N1CCOC(CC(=O)N2CCCN(c3ccc(F)cc3)CC2)C1 (configuration not stated)	103.5%
COCc1nnc(C(=O)N2CC(N3CCCCC3)C2)o1	110.5%
CC(C)(C)NC(=O)Cn1nc(C2CC2)cc(C(F)(F)F)c1=O	-6.94%
CCN(C)C(=O)C1(c2ccc(F)cc2F)CCC1	-1.611%
Cc1ccc(-c2ccnc(N(C)CC3CCCN3C)n2)c(C)n1 (configuration not stated)	123%
Cc1cc(C(=O)N2C[C@@H]3[C@@H](CN(C)CCCn4cccn4)[C@@H]3C2)c(C)o1	2.079%
O=C(c1ccccc1F)N1CCOC(c2nc(-c3ncccn3)no2)C1 (configuration not stated)	128.4%
O=C(O)c1ccn(-c2ccccc2NS(=O)(=O)c2ccccc2)n1	2.8%
O=C(N[C@H]1CCCC[C@@H]1O)c1cccc(-c2nc3ccccc3[nH]2)c1	102.7%
O=C(NCCc1ccccc1)C1CCCN(c2ccc3nncn3n2)C1 (configuration not stated)	7.633%
OCCN1CCN(Cc2cn(-c3ccccc3)nn2)CC1	-6.326%
Cn1ccnc1C(O)c1ccccc1N1CCN(Cc2ccsc2)CC1 (configuration not stated)	129.7%
O=C1CC2(CCN(CC3CC3)CC2)CN1Cc1cc(F)cc(F)c1	122.7%
CCc1nsc(NC2CC(=O)N(C3CC3)C2)n1 (configuration not stated)	5.167%
Nc1cc(CC2COc3ccccc3C2)ccn1 (configuration not stated)	-18.54%
CCc1nc2c(c(N3CCOCC3)n1)CCN(C(=O)c1ccon1)CC2	0.9669%

SMILES	Percent Effect
COc1ccc(CC2CCCN2CCCC#N)cc1 (configuration not stated)	3.146%
Cc1cc(CC(=O)NC2CCCN(Cc3ccccc3)C2=O)n[nH]1 (configuration not stated)	128.5%
CCc1nc(CN(C)C2CCN(Cc3ccc(C#N)cc3F)C2)no1 (configuration not stated)	1.706%
O=C1C(N2CCN(c3ccccc3Cl)CC2)CCN1C1CCOCC1 (configuration not stated)	-17.41%
O=C1CC2(CCN(CC3CCOC3)CC2)CN1Cc1cc(F)cc(F)c1 (configuration not stated)	4.353%
CCCc1nc(C)c(C(=O)NS(=O)(=O)c2cccnc2)s1	-11.93%
Cc1ccc2nc(NCCCN3CCCCCC3=O)n(C)c(=O)c2c1	5.904%
Cc1cc(C)c(CNC(=O)NCC2CCCN2C)c(=O)[nH]1 (configuration not stated)	-15.32%
CNc1cc(C)nc(C2CN(Cc3ccc(C)nc3)CCO2)c1 (configuration not stated)	-3.28%
COCCn1/c(=N\C(=O)CN(C)S(C)(=O)=O)sc2cc(OC)ccc21	-16.36%
O=C(CN(Cc1cccnc1)CC1CCCO1)Nc1ccc(F)cc1 (configuration not stated)	-1.761%
Cn1nc(CN2CCCC2)c2c1CN(C(=O)c1ccc[nH]1)CC2	-10.94%
CN1CCN(Cc2cnc3n2CCN(C(=O)c2ccccn2)C3)CC1	-0.6061%
CC(Cc1cccc(F)c1)C(=O)NS(=O)(=O)c1ccc(F)cc1 (configuration not stated)	-6.109%
COCCn1ccnc1-c1cc(CN2CCCCC2)cs1	-8.994%
CC(=O)N1CCCN(C(=O)NCc2ccccn2)CC1	-1.258%
Cc1cc(F)ccc1S(=O)(=O)NCc1cccc(C(=O)N2CCCC2)c1	0.7357%
CCOCc1nnc(NCc2cccc(C)c2)o1	-20.23%
O=C(O)[C@H]1OCC(=O)N(Cc2cccc(F)c2)[C@@H]1c1ccc(Cl)cc1	104.6%
Cc1ccc(CN2CCC3(CCCN3S(C)(=O)=O)CC2)s1.O=C(O)C(F)(F)F	-3.179%
Cc1cc(N(C)CCCn2cccn2)nc(N)n1	93.8%
CNC(=O)C1CN(c2ccnc(C)n2)CCN(C2CCOCC2)C1 (configuration not stated)	102.7%
CC1CN(C)CCN1C(=O)c1ccn(-c2ccccc2Cl)n1 (configuration not stated)	97.32%
CC(C)N(C(=O)Cn1nc2n(c1=O)CCCCC2)C1CCC1	81.53%

SMILES	Percent Effect
Cc1ccn2ncc(C(=O)N3CCCC(c4cc(C)[nH]n4)C3)c2n1 (configuration not stated)	1.6%
Cc1ccc2c(C)c(C(=O)NCc3csc(N)n3)oc2c1	24.68%
Cc1nn(C)c(C)c1S(=O)(=O)NCC1(C(N)=O)CCOCC1	87.99%
Cc1cc(C(=O)N2CCC3(CC2)COCCN(c2cccnc2)C3)[nH]n1.O=C(O)C(F)(F)F	-3.174%
Cc1nc(CN2C(=O)CC[C@@H]3[C@H]2CCN3C(=O)c2ccno2)cs1	0.107%
Cc1c(Cl)cccc1NC(=O)c1nc[nH]n1	83.83%
Cc1nc(C(=O)N2CCCC(c3ccc4sc(N)nc4n3)C2)co1 (configuration not stated)	130.6%
Cn1cc(C(C)(O)CNc2ccccn2)cn1 (configuration not stated)	-0.1049%
CCCc1nnc(N2CCC(N3CCCCCC3)CC2)o1	12.1%
CC(C)(C)OC(=O)N1CCN(C(=O)c2sccc2C2CC2)CC1	-2.417%
CC(C)n1cnc(-c2nc(C(=O)N3CCCC3)c3ccccn23)c1	-0.8191%
Cc1cc(C)c2nc(C)c(C(=O)N3CCC(N4CCCC4)CC3)cc2c1	84.44%
CCc1nc(CN2CCCN(C(=O)c3ccccc3)CC2)cs1	5.45%
Cc1ccc(CNC(c2cccc(F)c2)c2nccn2C)o1.Cl (configuration not stated)	-1.716%
O=C(NCC1CCCO1)c1coc(Cn2cnc3ccccc32)n1 (configuration not stated)	1.583%
CCn1ncc(C(=O)N2CCN(CC3CCCO3)CC2)c1C (configuration not stated)	-12.64%
CC(CN(C)Cc1cccc(-n2cccn2)c1)C(F)(F)F (configuration not stated)	100.7%
COC(=O)CSCc1nc(-c2ccc(Cl)cc2)no1	-16.66%
Cc1nc2c(cc1C(=O)O)CCN(Cc1ccsc1)CC2.O=C(O)C(F)(F)F.O=C(O)C(F)(F)F	107%
O=C1CC2(CCN(Cc3ccoc3)C2)CN1c1ccc2c(c1)OCO2 (configuration not stated)	2.94%
CN1CCCC1CNC(=O)CCCOc1ccc(F)cc1 (configuration not stated)	-3.981%
CC1c2ncc(COCC3CC3)n2CCN1S(=O)(=O)N(C)C (configuration not stated)	-6.883%
Cc1n[nH]c(C2CN(C(=O)c3cnc[nH]3)CCO2)n1 (configuration not stated)	-6.3%
Cc1nc(CN(C)C2CCCN(c3cccnn3)C2)no1 (configuration not stated)	-8.023%
